Source: ChEMBL document CHEMBL3988442, “University of Dundee, Small-Polar-MMV Screening Library” (2021)
For some of these results: Entries with a potency or affinity are not part of this list.

Columns and labels:
Set-up in all cases: scale not given: direction of the effect not stated beside the values
[1] = target: Protein translocase subunit SecA (Escherichia coli (strain K12)) (UniProt P10408); assay: Assay to Identify E. coli SecA ATPase Inhibitors; assay type: functional; settings: 30 µM
[2] = target: T1, Ubiquitin-activating enzyme e1, putative (Leishmania donovani (strain BPK282A1)) (UniProt E9BSI1); assay: Leishmania donovani Ubiquitin Activating Enzyme (LdE1); assay type: functional; settings: 30 µM
T1 sequence (whole entry): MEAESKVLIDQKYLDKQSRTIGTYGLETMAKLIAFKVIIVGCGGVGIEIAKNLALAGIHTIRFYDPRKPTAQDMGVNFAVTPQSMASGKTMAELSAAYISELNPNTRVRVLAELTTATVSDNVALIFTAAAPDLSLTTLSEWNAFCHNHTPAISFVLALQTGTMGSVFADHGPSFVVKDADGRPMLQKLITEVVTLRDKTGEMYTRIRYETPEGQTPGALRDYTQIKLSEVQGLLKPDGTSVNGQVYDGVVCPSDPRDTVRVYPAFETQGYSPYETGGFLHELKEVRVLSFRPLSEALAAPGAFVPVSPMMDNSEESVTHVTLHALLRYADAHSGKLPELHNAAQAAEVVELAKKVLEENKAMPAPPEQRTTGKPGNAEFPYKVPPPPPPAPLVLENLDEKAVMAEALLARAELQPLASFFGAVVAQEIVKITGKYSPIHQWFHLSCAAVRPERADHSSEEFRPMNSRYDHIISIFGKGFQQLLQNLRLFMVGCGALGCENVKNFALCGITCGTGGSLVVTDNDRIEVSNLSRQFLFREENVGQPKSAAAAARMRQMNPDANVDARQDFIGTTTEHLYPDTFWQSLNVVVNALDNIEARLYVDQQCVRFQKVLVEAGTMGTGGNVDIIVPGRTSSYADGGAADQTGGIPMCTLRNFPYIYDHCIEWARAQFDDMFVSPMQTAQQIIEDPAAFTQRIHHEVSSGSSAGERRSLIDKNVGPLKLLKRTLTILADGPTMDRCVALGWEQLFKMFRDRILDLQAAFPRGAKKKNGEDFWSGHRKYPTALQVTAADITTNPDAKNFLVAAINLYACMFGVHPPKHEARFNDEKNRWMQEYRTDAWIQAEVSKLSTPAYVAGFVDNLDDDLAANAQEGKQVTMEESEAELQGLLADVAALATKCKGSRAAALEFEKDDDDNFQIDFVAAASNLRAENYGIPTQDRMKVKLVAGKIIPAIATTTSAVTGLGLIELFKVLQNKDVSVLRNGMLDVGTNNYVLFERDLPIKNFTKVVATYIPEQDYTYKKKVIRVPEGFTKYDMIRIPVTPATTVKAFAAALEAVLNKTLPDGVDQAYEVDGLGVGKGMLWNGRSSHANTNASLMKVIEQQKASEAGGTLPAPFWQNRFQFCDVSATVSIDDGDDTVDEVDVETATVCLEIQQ

[3] = target: AMP-activated protein kinase, AMPK (Homo sapiens) (UniProt P54646+O43741+P54619+Q9UGJ0+Q9Y478+Q13131+Q9UGI9); assay: AMP-dependent Kinase enzyme assay. An in vitro enzyme assay that detects ADP turnover that is directly proportional to AMPK activity. This uses naive AMPK that is activated during the assay with MK-8722; assay type: functional; settings: 30 µM
[4] = target: Sialic acid-binding Ig-like lectin 9 (Homo sapiens) (UniProt Q9Y336); assay: Hs-Siglec9 ALPHAscreen SOP 20170721; settings: 10 µM
Trypanosoma cruzi = assay: Trypanosoma cruzi phosphomannomutase and mannose-1-phosphate guanylyltransferase assay; assay type: functional; settings: 10 µM
[5] = target: T2, Arginase-2, mitochondrial (Homo sapiens) (UniProt P78540); assay: in vitro enzyme assay to detect the production of urea directly proportional to the activity of Arginase II; assay type: functional; settings: 33.3 µM; further: in the data most compounds retested in dose-response had high values
T2 sequence (whole entry): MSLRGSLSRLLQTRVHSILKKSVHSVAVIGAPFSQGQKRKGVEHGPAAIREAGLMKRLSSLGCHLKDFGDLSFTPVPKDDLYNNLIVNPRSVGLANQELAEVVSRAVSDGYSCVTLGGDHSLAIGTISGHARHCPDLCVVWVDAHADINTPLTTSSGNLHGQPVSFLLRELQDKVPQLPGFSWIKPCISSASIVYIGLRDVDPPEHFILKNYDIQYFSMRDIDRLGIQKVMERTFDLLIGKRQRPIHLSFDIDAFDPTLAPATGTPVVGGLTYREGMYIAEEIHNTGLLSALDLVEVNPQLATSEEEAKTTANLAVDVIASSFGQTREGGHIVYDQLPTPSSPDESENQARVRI

[6] = target: T3, Proteasome subunit beta (Trypanosoma cruzi) (UniProt O96673); assay: Trypanosoma cruzi proteasome chymotrypsin-like activity (TcProtChymo) assay.; further: in the data most compounds retested in dose-response had high values; assay type: functional; settings: 9.37 µM
T3 sequence (whole entry): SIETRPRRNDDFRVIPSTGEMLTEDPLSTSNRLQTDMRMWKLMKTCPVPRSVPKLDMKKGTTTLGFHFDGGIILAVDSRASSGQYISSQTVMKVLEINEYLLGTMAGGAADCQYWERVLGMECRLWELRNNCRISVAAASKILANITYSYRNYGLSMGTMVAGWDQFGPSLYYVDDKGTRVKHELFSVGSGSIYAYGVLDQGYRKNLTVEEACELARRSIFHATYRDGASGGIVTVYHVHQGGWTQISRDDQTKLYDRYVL

Homo sapiens = organism: Homo sapiens; assay: To identify inhibition of the IFN signalling (Jak-Stat) pathway via expression of an eGFP reporter gene under the control of an IFN-stimulated response element (ISRE) containing MxA promoter.; assay type: functional; settings: 30 µM
[7] = target: T4, Tyrosyl-tRNA synthetase, putative (Trypanosoma cruzi (strain CL Brener)) (UniProt Q4DSP6); assay: Trypanosoma cruzi tyrosyl tRNA synthetase (TcYRS) _High Tyrosine SOP; assay type: functional; settings: 30 µM; further: in the data most compounds retested in dose-response had high values
T4 sequence (whole entry): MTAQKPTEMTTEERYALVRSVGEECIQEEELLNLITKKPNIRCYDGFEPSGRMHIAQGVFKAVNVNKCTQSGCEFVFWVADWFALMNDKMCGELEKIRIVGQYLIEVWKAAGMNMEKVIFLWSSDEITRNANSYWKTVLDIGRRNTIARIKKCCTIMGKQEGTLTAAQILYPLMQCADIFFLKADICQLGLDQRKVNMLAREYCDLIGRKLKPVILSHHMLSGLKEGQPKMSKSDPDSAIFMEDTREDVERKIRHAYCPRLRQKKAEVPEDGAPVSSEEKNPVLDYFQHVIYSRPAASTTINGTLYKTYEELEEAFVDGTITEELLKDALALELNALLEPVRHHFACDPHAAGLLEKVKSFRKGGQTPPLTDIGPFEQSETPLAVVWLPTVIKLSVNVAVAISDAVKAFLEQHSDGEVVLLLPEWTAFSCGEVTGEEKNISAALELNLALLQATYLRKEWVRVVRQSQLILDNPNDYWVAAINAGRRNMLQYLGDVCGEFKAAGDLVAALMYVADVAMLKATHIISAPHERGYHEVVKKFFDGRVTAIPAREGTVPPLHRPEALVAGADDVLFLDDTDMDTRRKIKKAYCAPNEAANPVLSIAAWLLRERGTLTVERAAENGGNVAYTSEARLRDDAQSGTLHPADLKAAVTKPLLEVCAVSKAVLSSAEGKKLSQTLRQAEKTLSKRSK

[8] = target: T4, Tyrosyl-tRNA synthetase, putative (Trypanosoma cruzi (strain CL Brener)); assay: Trypanosoma cruzi tyrosyl tRNA synthetase (TcYRS) SOP; assay type: functional; settings: 30 µM
[9] = target: Chromo domain-containing protein 1 (Saccharomyces cerevisiae (strain ATCC 204508 / S288c) (Baker's yeast)) (UniProt P32657); assay: ScCHD-1 Enzyme Inhibition Assay; assay type: functional; settings: 30 µM; further: in the data most compounds retested in dose-response had high values
Chromo domain-containing protein 1 (Saccharomyces cerevisiae (strain ATCC 204508 / S288c) (Baker's yeast)), sequence (P32657 whole entry, the tested form may be a part): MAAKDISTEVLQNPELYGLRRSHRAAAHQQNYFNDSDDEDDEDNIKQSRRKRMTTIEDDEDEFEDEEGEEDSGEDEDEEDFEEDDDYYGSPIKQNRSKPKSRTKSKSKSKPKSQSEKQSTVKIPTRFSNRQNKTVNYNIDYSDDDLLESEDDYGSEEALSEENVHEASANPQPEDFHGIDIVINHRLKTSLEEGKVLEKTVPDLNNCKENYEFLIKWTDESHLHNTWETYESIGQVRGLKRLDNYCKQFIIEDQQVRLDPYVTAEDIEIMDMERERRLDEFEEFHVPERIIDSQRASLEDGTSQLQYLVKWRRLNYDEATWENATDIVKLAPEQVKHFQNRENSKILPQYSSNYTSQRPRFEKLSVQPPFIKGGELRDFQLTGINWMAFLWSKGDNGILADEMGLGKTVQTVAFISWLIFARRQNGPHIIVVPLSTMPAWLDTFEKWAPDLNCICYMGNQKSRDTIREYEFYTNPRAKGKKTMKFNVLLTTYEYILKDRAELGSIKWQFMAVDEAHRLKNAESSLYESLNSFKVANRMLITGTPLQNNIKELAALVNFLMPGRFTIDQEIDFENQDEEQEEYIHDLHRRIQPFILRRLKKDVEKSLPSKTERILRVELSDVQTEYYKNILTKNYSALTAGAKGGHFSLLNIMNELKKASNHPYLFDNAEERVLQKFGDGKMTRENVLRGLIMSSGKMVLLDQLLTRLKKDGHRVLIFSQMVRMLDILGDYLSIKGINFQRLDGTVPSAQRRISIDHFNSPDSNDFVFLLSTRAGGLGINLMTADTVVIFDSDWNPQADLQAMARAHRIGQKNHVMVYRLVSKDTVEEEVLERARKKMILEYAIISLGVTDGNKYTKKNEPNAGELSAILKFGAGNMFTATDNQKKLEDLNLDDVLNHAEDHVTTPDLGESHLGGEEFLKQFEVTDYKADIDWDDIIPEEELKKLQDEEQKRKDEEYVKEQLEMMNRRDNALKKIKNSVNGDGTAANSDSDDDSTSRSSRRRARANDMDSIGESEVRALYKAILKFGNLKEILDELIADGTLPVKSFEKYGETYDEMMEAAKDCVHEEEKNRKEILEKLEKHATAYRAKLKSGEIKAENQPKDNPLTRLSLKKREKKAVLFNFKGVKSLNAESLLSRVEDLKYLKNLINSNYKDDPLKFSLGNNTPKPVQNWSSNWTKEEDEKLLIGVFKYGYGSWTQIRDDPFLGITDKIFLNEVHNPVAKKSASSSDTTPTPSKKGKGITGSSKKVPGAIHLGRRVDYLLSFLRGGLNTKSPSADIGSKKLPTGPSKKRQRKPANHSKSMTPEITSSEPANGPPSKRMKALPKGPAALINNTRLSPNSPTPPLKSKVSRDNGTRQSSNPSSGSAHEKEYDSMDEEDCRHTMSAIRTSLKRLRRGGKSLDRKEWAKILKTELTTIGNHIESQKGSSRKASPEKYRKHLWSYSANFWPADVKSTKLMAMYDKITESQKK

Sialic acid-binding Ig-like lectin 9 (Homo sapiens), sequence (Q9Y336 whole entry): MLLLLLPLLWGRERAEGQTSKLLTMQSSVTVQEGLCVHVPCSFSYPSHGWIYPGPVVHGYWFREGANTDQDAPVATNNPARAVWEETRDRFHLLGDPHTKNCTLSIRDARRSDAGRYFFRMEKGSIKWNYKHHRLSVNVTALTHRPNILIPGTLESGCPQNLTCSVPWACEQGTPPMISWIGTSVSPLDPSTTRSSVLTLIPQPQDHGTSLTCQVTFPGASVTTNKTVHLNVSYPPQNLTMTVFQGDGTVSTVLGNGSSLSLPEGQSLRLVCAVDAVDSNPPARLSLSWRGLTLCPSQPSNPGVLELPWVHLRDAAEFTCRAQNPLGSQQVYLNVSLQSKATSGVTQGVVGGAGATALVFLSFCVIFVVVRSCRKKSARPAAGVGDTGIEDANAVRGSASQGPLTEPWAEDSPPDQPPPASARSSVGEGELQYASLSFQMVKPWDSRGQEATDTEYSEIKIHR
Protein translocase subunit SecA (Escherichia coli (strain K12)), sequence (P10408 whole entry): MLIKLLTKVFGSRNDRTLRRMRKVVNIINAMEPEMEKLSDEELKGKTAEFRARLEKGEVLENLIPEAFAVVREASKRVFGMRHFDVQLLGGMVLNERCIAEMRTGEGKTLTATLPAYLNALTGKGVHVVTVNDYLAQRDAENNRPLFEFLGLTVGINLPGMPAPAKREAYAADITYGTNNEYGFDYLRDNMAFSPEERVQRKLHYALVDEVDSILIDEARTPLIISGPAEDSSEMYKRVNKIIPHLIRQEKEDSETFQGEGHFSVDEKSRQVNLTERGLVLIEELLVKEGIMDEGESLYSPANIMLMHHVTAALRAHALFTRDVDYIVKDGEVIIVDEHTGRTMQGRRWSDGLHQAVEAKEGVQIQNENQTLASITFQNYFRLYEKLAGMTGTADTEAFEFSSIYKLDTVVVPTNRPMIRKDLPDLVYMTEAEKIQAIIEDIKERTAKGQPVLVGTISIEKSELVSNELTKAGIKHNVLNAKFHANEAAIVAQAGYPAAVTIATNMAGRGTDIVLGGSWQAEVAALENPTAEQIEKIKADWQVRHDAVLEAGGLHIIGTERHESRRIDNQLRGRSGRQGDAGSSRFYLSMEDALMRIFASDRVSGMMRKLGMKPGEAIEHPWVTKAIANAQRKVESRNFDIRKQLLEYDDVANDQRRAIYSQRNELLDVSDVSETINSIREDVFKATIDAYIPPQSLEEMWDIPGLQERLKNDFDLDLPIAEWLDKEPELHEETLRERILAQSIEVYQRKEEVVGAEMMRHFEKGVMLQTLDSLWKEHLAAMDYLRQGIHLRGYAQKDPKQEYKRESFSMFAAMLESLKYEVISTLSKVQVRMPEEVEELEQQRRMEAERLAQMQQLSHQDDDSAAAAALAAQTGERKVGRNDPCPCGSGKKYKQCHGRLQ

Row | SMILES | Percent Effect [1] [%] | Percent Effect [2] [%] | Percent Effect [3] [%] | Percent Effect [4] [%] | Percent Effect (Trypanosoma cruzi) [%] | Percent Effect [5] [%] | Percent Effect [6] [%] | Percent Effect (Homo sapiens) [%] | Percent Effect [7] [%] | Percent Effect [8] [%] | Percent Effect [9] [%]
1 | CCS(=O)(=O)Nc1ccn(Cc2cccc(Cl)c2)n1 | -6.93 | 0 | 0.628 | 6.52 | 2.85 | 1.38 | 9.48 | 13.7 | 6.45 | 13.6 | 120
2 | CC(C)c1nc(C2CCCN2CC(=O)N2CCc3ccccc32)no1 (stereo unspecified) | -3.88 | -7.89 | 5.96 | 5.77 | -2.82 | -1.15 | -2.51 | -0.0405 | -3.43 | -4.88 | 6.73
3 | O=C(CN1CCOC(Cn2cccn2)C1)NCCc1ccc(F)cc1 (stereo unspecified) | -2.6 | 2.7 | -6.61 | -1.28 | -3.25 | -0.554 | 7.18 | 5.31 | -0.99 | 1.22 | 13.8
4 | CC(C)N(C)CC(=O)NC1CCc2nccn2C1 (stereo unspecified) | -0.518 | -5.33 | 4.88 | -4.8 | -4.38 | -5.21 | 3.14 | 31.6 | -2.73 | -6.17 | 2.61
5 | Cc1nn(C)c(C)c1C1CCCN1C(=O)c1ccc(CN(C)C)cc1 (stereo unspecified) | -0.183 | 21.6 | 2.25 | -4.88 | 2.14 | 0.554 | 11.1 | 11.4 | -20.8 | 23.2 | -6.46
6 | N#Cc1cccc(SCCS(N)(=O)=O)c1 | -3.48 | 1.39 | -2.94 | 14.2 | 5.15 | -9.27 | 15.3 | 7.55 | 0 | 5.13 | -3.3
7 | Cc1noc(C)c1CN1CC2(CCN(C(=O)c3cscn3)CC2)CC1=O | -5.65 | 10.4 | 0.445 | 16.6 | 5.01 | -5.52 | 14.1 | 0.0432 | 6.45 | 11.1 | -2.57
8 | CCN(Cc1ccc(OC)c(F)c1)C(=O)c1ccc(C)[nH]c1=O | -3.17 | 10.5 | 2.62 | 9.42 | -0.188 | 2.3 | 4.68 | 8.35 | 8.33 | 19.5 | -8.67
9 | CC(=O)Nc1nc(CN2CCOC(Cn3cc(C)cn3)C2)cs1 (stereo unspecified) | -2.79 | 15.6 | 9.13 | -6.5 | 0.0979 | 0.21 | 19.5 | 2.79 | 3.81 | 21.2 | -20.4
10 | COc1ccccc1C(=O)NC(CC(=O)O)c1cccs1 (stereo unspecified) | -3.27 | 13.9 | 0.385 | 5.67 | -1.33 | 2.8 | 20.2 | -5.53 | 5.21 | 12.7 | -19.2
11 | N#Cc1cccc(S(=O)(=O)N2CCCCC2CCN2CCCC2=O)c1 (stereo unspecified) | -5.51 | -52 | -6.45 | 9.03 | 4.76 | 2 | 8.99 | -12.8 | 4.17 | 11.1 | -4.06
